# Screens from PubChem BioAssay.
# Most compounds without a hit are left out; they make up all but 2.3% or so of the library.
# GLD-1 RNA inh: GLD-1-TGE RNA interaction inhibition (C. elegans); Q17339; purified GLD-1 + fluorescein TGE RNA, fluorescence polarization; inhibition, % at 5.96 µM; 0.44% of 320,000 active; AID 2280;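 active = percent inhibition above a per-plate cutoff, the plate mean of test compounds plus 3 SD, cut at about 30% in these data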;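 note: 0% = DMSO wells with GLD-1 and probe and 100% = wells lacking GLD-1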
# BCLXL inh: inhibitors of human Bcl-xL; Q07817; GST-Bcl-xL / FITC-Bim BH3 peptide fluorescence polarization; inhibition, % at 10.9 µM; 0.7% of 320,000 active;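 active = inhibition above the mean of all tested compounds plus 3 SD, cutoff set per campaign, cut at about 30% in these data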;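 note: 0% = DMSO wells and 100% = unlabeled Bim-BH3 peptide competitor; inhibitors lower millipolarization by displacing the labeled peptide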
# Mcl1-Noxa inh: Mcl-1/Noxa interaction inhibition | AID 1022 | 1.5% of 220,000 active | inhibition, % at 21.7 µM | Q07820 | TR-FRET Mcl-1/Noxa peptide binding, 2 h;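 active = compounds that cut the protein-peptide binding signal by more than 50% relative to plate controls in a single-dose test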;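 note: His-tagged Mcl-1 with rhodamine Noxa BH3 peptide and terbium anti-His antibody; 0% = Mcl-1 plus Noxa peptide wells and 100% = peptide-only wells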
# Target sequence (Q07820 whole entry, looked up): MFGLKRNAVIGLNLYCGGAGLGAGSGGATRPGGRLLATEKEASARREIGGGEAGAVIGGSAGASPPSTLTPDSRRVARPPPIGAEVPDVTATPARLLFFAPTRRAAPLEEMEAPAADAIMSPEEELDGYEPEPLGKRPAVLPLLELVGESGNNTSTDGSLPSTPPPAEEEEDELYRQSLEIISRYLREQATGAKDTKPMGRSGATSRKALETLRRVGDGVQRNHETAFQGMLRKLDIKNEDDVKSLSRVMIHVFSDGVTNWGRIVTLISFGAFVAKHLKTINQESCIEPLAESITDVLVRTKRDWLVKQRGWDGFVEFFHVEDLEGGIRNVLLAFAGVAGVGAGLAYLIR
# Mcl1-Bid inh: Mcl-1/Bid interaction inhibition. TR-FRET Mcl-1/Bid-Dy647 peptide binding, 1536-well. Q07820. 0.97% of 220,000 active. inhibition, % at 21.7 µM. AID 1021;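 active = compounds that cut the binding signal by more than half at the single screening dose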;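 note: His-tagged Mcl-1 with europium anti-His antibody binding Bid BH3 peptide; 0% = Mcl-1 plus peptide wells and 100% = peptide-only wells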
# MCL1-BIM inh: disrupts human MCL1 binding to BIM-BH3 peptide | inhibition, % at 10.9 µM | AID 2057 | GST-MCL1 / FITC-Bim-BH3 fluorescence polarization | Q07820 | 0.68% of 320,000 active;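 active = inhibition above the mean inhibition of all tested compounds plus 3 SD, set per campaign, cut at about 40% in these data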;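 note: 0% = DMSO wells and 100% = unlabeled Bim-BH3 peptide control; higher means more loss of mP so more displacement of Bim peptide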
# Mcl-1 Bim block: inhibitors of Bim-Mcl-1 interaction, human; Q07820; AID 1009; 0.1% of 190,000 active; inhibition, % at 10 µM; Bead-based flow cytometry, Bim peptide-Mcl-1 binding; in the data active = inhibition above about 40%;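 note: 0% = no compound tracer wells and 100% = peptide blocker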
# BCLXL inh confirm: Bcl-xL (human) inhibition, MCL1 counter-screen confirmation. shares compounds with MCL1-BIM inh. GST-Bcl-xL / FITC-Bim BH3 peptide FP binding. inhibition, % at 10.9 µM. 54% of 1,700 active. AID 2166;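 active = inhibition above a cutoff equal to the mean inhibition of all tested compounds plus 3 SD, cut at about 30% in these data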;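 note: 0% = DMSO wells and 100% = unlabeled Bim BH3 control peptide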
# MCL1 BIM confirm: MCL1-BIM-BH3 interaction inhibition, confirmation; shares compounds with MCL1-BIM inh; GST-MCL1 / FITC-Bim-BH3 fluorescence polarization; inhibition, % at 10.9 µM; 61% of 1,700 active; AID 2168;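 active = inhibition above the average of all tested compounds plus 3 SD, cut at about 40% in these data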;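 note: 0% = DMSO wells and 100% = unlabeled Bim-BH3 control peptide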
# Numbers without * were called inactive; nt = no result given; + = active, no number.
SMILES,GLD-1 RNA inh,BCLXL inh,Mcl1-Noxa inh,Mcl1-Bid inh,MCL1-BIM inh,Mcl-1 Bim block,BCLXL inh confirm,MCL1 BIM confirm
CN(CC(=O)c1c(N)n(C)c(=O)n(C)c1=O)c1ccccc1,1.5,-3.9,-0.6,-37.7,4.4,-2.0,nt,nt
O=C(N/N=C/c1cc2c(c([N+](=O)[O-])c1)OCO2)c1ccncc1,-9.4,3.7,nt,nt,7.9,nt,nt,nt
COC(=O)CCC(=O)OC1(C)C(=O)C=C2C=C(C3CC3)OC=C2C1=O (centres undefined),66.8*,54.1*,nt,nt,55.5*,nt,48.4*,70.5*
O=C(Nc1ccccc1)c1ccc2nc(-c3ccco3)c(-c3ccco3)nc2c1,12.4,27.3,100.9*,32.2,40.0*,13.0,29.9,46.6*
O=C(CSc1nc2nn(-c3ccccc3)c(=O)c-2c2n1CCCCC2)c1ccc(O)c(O)c1,-0.7,21.1,nt,nt,77.4*,nt,33.5*,81.7*
Cc1ccc2nc(N3CCN(c4ccccc4F)CC3)c(C=O)c(=O)n2c1,4.0,9.3,11.7,-24.3,11.2,-2.0,nt,nt
Nc1c(C(=O)C2CC2)sc2nc(-c3cccs3)cc(C(F)(F)F)c12,-36.4,11.3,-31.7,-22.8,71.5*,-5.0,13.0,-17.4
Cc1nnc(SC(C)C(=O)NC2CCCCC2C)s1 (centres undefined),1.9,5.8,nt,nt,1.3,nt,nt,nt
COc1cc([C@@H]2[C@H]3CN(C)CC=C3C(C#N)=C(N)C2(C#N)C#N)cc2c1OCO2,20.9,53.7*,9.4,-13.0,52.3*,-3.0,21.3,23.9
COC(=O)Nc1ccc(NC(C)=O)cc1,1.7,1.1,-8.7,-16.3,4.8,-1.0,nt,nt
O=C1OC(Nc2cc(Br)cc3cccnc23)c2ccccc21 (centres undefined),11.1,64.4*,11.2,-41.2,90.5*,-4.0,56.3*,68.0*
CN1CC=C2C(C#N)=C(N)C(C#N)(C#N)C(c3ccsc3)C2C1 (centres undefined),70.2*,105.9*,12.3,-19.9,117.4*,-1.0,22.8,26.7
CCN1/C(=C/C=C/c2sc3ccccc3[n+]2CC)Sc2ccccc21,-0.1,+,nt,nt,+,nt,+,+
O=C1Nc2ccccc2SC(c2ccccc2)C1O (centres undefined),3.8,21.9,104.1*,62.7*,62.8*,1.0,23.7,91.4*
C/C(N)=C(/C#N)C(=O)CSc1nnc(NC(C)C)s1,4.4,11.1,47.5,-45.5,51.0*,0.0,26.1,77.9*
COc1ccc(C(c2nnnn2C(C)(C)C)N2CCN(c3nc4ccccc4s3)CC2)cc1 (centres undefined),nt,nt,10.9,8.0,nt,-3.0,nt,nt
CC(=O)NS(=O)(=O)c1ccc(NC(=O)CSc2ccccc2)cc1,-1.2,2.8,8.8,2.0,2.9,nt,nt,nt
CC[C@@]1(O)C(=O)OCc2c1cc1n(c2=O)Cc2cc3c(CN(C)C)c(O)ccc3nc2-1,+,+,nt,nt,+,nt,+,+
COc1ccc(NC(=O)CSc2nc3ccccc3c(=O)[nH]2)cc1S(N)(=O)=O,1.4,6.0,nt,nt,8.2,nt,nt,nt
CCCn1nc(C(=O)NC2CCCCCC2)c2ccccc2c1=O,-0.1,1.6,nt,nt,-2.1,nt,nt,nt
CCN(CC)c1ccc2cc(-c3nc4ccccc4n3C)c(=O)oc2c1,-59.4,27.1,0.7,0.9,-5.9,3.0,nt,nt
COc1ccc2nc(NC(=O)CSc3n[nH]c(N)n3)sc2c1,0.1,2.8,nt,nt,-2.1,nt,nt,nt
CC(=O)Nc1ccc(N/C=C2/CCCC2=O)cc1,-1.9,8.1,3.3,-62.0,80.2*,nt,0.6,-2.1
COc1ccc(CC(=O)n2[nH]c(=O)c3ccccc3c2=O)cc1OC,-0.5,8.1,-18.2,-19.4,6.1,nt,nt,nt
Cc1oc2c(CN3CCCC3)c(O)ccc2c(=O)c1-c1ccccc1,4.0,0.8,-4.8,-32.4,2.6,2.0,nt,nt
CS(=O)(=O)N1CCN(Cc2ccccc2C(F)(F)F)CC1,-3.3,-1.9,-0.3,-5.0,7.6,-2.0,nt,nt
